For nine compounds, growth inhibition results are on record in PubChem BioAssay (NCI).

Compounds without any hit were thinned out: in the full panel of roughly 79,000, 15% have a hit. A number with no mark means an inactive call. The source made the active and inactive calls. Rule as the data show it: active = growth inhibition above about 70%; inactive = the rest.

Assay [1] can be described thus: NCI Yeast Anticancer Drug Screen. Data for the rad50 strain (AID 155).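 Also: 0% = growth of vehicle-only cultures of the same strain.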 The following applies: S. cerevisiae rad50 strain growth inhibition, active compounds read high. An outline of the steps:
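DNA repair mutant yeast, compound exposure, growth read-out; inhibition is taken relative to vehicle.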

Assay [2] is described as follows: NCI Yeast Anticancer Drug Screen. Data for the mec2-1 strain (AID 157). The note with it: S. cerevisiae mec2-1 strain, active compounds read high. An outline of the steps:
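Yeast mec2-1 mutant treated with compound. Readout: growth inhibition vs vehicle controls.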

Assay [3] is described as follows: NCI Yeast Anticancer Drug Screen. Data for the sgs1 mgt1 strain (AID 161).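 Also: 0% = growth of cultures given vehicle only.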 The following applies: S. cerevisiae sgs1 mgt1 strain, active compounds read high. An outline of the steps:
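Genetically altered yeast, compound exposure, growth inhibition relative to vehicle.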

The nature of assay [4]: NCI Yeast Anticancer Drug Screen. Data for the cln2 rad14 strain (AID 165).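 Also: 0% = growth equal to vehicle treated cultures.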 The following applies: S. cerevisiae cln2 rad14 strain, active compounds read high. In outline:
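cln2 rad14 yeast strain; compound exposure; growth inhibition read vs vehicle controls.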

Assay [5] is described as follows: NCI Yeast Anticancer Drug Screen. Data for the bub3 strain (AID 167). The following applies: S. cerevisiae bub3 mutant strain, active compounds read high. An outline of the steps: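 In this screen, a yeast mutant lacking normal mitotic checkpoint function is challenged with compound. Relative growth versus vehicle gives the inhibition value.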
Assay [6] in a line: NCI Yeast Anticancer Drug Screen. Data for the mlh1 rad18 strain (AID 175). The following applies: S. cerevisiae mlh1 rad18 strain growth inhibition, active compounds read high. In outline:
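Yeast w/ defined DNA-repair lesions; compound exposure; growth vs vehicle controls → % inhibition.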

Where [7] appears, read: at 5.0 µM (retest, dose inferred, filed as 0.5).
[8] abbreviates: at 50.0 µM (retest, dose inferred, filed as 5.0).

As to `CCOC1Oc2ccccc2-c2nc(SC)ncc21` (configuration not stated), the growth inhibition in assay [1] (setting [7]) was 23%; in assay [1] (setting [8]) it was 20%; in assay [1] (at 50.0 µM), 75.4% (active); in assay [2] (setting [7]), 14%; in assay [2] (setting [8]), 20%; in assay [2] (at 50.0 µM), 19.9%. The growth inhibition in assay [3] (setting [7]) is 18%; in assay [3] (setting [8]), 21%; in assay [3] (at 50.0 µM) it was 36.6%; in assay [4] (setting [7]) it was 26%; in assay [4] (setting [8]), 18%; in assay [4] (at 50.0 µM) it was 15.9%. Also, the growth inhibition in assay [5] (setting [7]) was 28%; in assay [5] (setting [8]) it was 55%; in assay [5] (at 50.0 µM) it was 47.6%; in assay [6] (setting [7]) it was 17%; in assay [6] (setting [8]), 19%; in assay [6] (at 50.0 µM) it was 43.9%.

With `CN(C)c1ccc(C2ON=C(c3ccccc3)N2C23CC4CC(CC(C4)C2)C3)cc1` (configuration not stated), the growth inhibition in assay [1] (setting [7]) was 0%; in assay [1] (setting [8]), 36%; in assay [1] (at 50.0 µM), -11.6%; in assay [2] (setting [7]), -11%; in assay [2] (setting [8]), 3%; in assay [2] (at 50.0 µM), -3.05%. For the same compound, the growth inhibition was -5% in assay [3] (setting [7]); 33% in assay [3] (setting [8]); -7.15% in assay [3] (at 50.0 µM); 8% in assay [4] (setting [7]); 2% in assay [4] (setting [8]); 55.3% in assay [4] (at 50.0 µM). For the same compound, the growth inhibition was 14% in assay [5] (setting [7]); 13% in assay [5] (setting [8]); -11.1% in assay [5] (at 50.0 µM); 4% in assay [6] (setting [7]); 5% in assay [6] (setting [8]); -24% in assay [6] (at 50.0 µM).

In the case of `COC1=CC(=O)c2c(O)c3c(c(O)c2C1=O)C[C@](C)(O)C[C@@H]3O`, the growth inhibition is 27% in assay [1] (setting [7]); 93% (active) in assay [1] (setting [8]); 84.7% (active) in assay [1] (at 50.0 µM); 14% in assay [2] (setting [7]); 94% (active) in assay [2] (setting [8]); 79.8% (active) in assay [2] (at 50.0 µM). In addition, the growth inhibition in assay [3] (setting [7]) was 12%; in assay [3] (setting [8]), 91% (active); in assay [3] (at 50.0 µM), 85.6% (active); in assay [4] (setting [7]) it was 0%; in assay [4] (setting [8]), 29%; in assay [4] (at 50.0 µM) it was 47.7%. For the same compound, the growth inhibition was 36% in assay [5] (setting [7]); 93% (active) in assay [5] (setting [8]); 83.8% (active) in assay [5] (at 50.0 µM); 33% in assay [6] (setting [7]); 96% (active) in assay [6] (setting [8]); 84.5% (active) in assay [6] (at 50.0 µM).

For `CC(C)C1(c2ccccc2)C(=O)c2ccccc2C1=O`, the growth inhibition in assay [1] (setting [7]) is -6%; in assay [1] (setting [8]), 42%; in assay [1] (at 50.0 µM), 71.8% (active); in assay [2] (setting [7]) it was -7%; in assay [2] (setting [8]) it was 50%; in assay [2] (at 50.0 µM), 77.5% (active). The growth inhibition in assay [3] (setting [7]) was -5%; in assay [3] (setting [8]), 73% (active); in assay [3] (at 50.0 µM) it was 84.7% (active); in assay [4] (setting [7]), 2%; in assay [4] (setting [8]), 10%; in assay [4] (at 50.0 µM), 68.2%. Also, the growth inhibition in assay [5] (setting [7]) is -11%; in assay [5] (setting [8]), 14%; in assay [5] (at 50.0 µM), 79.2% (active); in assay [6] (setting [7]), -8%; in assay [6] (setting [8]), 37%; in assay [6] (at 50.0 µM) it was 46.1%.

For the compound `Clc1ccc(CN2CCCN(Cc3ccc(Cl)cc3)C2C2CCC=CO2)cc1` (configuration not stated), the growth inhibition was 4% in assay [1] (setting [7]); 19% in assay [1] (setting [8]); 66.1% in assay [1] (at 50.0 µM); -18% in assay [2] (setting [7]); 17% in assay [2] (setting [8]); 24.5% in assay [2] (at 50.0 µM). For the same compound, the growth inhibition is -17% in assay [3] (setting [7]); 42% in assay [3] (setting [8]); 72.6% (active) in assay [3] (at 50.0 µM); -4% in assay [4] (setting [7]); 7% in assay [4] (setting [8]); 46.9% in assay [4] (at 50.0 µM). Moreover, the growth inhibition in assay [5] (setting [7]) was 6%; in assay [5] (setting [8]), 17%; in assay [5] (at 50.0 µM), 56.3%; in assay [6] (setting [7]), -14%; in assay [6] (setting [8]), 36%; in assay [6] (at 50.0 µM), 45%.

Take `CCCCCCC(O)C(CO)CCCCC` (configuration not stated): the growth inhibition in assay [1] (setting [7]) is 0%; in assay [1] (setting [8]) it was 97% (active); in assay [1] (at 50.0 µM) it was 98% (active); in assay [2] (setting [7]), -2%; in assay [2] (setting [8]) it was 96% (active); in assay [2] (at 50.0 µM), 98% (active). For the same compound, the growth inhibition in assay [3] (setting [7]) is 1%; in assay [3] (setting [8]), 62%; in assay [3] (at 50.0 µM), 45.5%; in assay [4] (setting [7]) it was 5%; in assay [4] (setting [8]), 97% (active); in assay [4] (at 50.0 µM), 98.8% (active). Besides, the growth inhibition in assay [5] (setting [7]) was 0%; in assay [5] (setting [8]), 97% (active); in assay [5] (at 50.0 µM) it was 98.2% (active); in assay [6] (setting [7]), -2%; in assay [6] (setting [8]), 92% (active); in assay [6] (at 50.0 µM) it was 98.5% (active).

As for `O=[N+]([O-])OC1CCCC(O[N+](=O)[O-])c2c1n([O-])c1ccccc1[n+]2=O` (configuration not stated), the growth inhibition in assay [1] (setting [7]) is 53%; in assay [1] (setting [8]), 91% (active); in assay [1] (at 50.0 µM), 89.3% (active); in assay [2] (setting [7]), 40%; in assay [2] (setting [8]), 86% (active); in assay [2] (at 50.0 µM), 21.2%. The growth inhibition is 58% in assay [3] (setting [7]); 94% (active) in assay [3] (setting [8]); 82.5% (active) in assay [3] (at 50.0 µM); 39% in assay [4] (setting [7]); 84% (active) in assay [4] (setting [8]); 47.1% in assay [4] (at 50.0 µM). Also, the growth inhibition is 19% in assay [5] (setting [7]); 73% (active) in assay [5] (setting [8]); 17.5% in assay [5] (at 50.0 µM); 53% in assay [6] (setting [7]); 94% (active) in assay [6] (setting [8]); 84% (active) in assay [6] (at 50.0 µM).

With `Nc1ccccc1SCc1csc(-c2ccc(Cl)cc2)n1`, the growth inhibition was -4% in assay [1] (setting [7]); 98% (active) in assay [1] (setting [8]); 97.9% (active) in assay [1] (at 50.0 µM); -3% in assay [2] (setting [7]); 98% (active) in assay [2] (setting [8]); 97.3% (active) in assay [2] (at 50.0 µM). Besides, the growth inhibition in assay [3] (setting [7]) is 2%; in assay [3] (setting [8]), 98% (active); in assay [3] (at 50.0 µM) it was 98.5% (active); in assay [4] (setting [7]), -10%; in assay [4] (setting [8]), 97% (active); in assay [4] (at 50.0 µM), 97.2% (active). Also, the growth inhibition in assay [5] (setting [7]) is 2%; in assay [5] (setting [8]), 98% (active); in assay [5] (at 50.0 µM), 97.1% (active); in assay [6] (setting [7]), 2%; in assay [6] (setting [8]), 98% (active); in assay [6] (at 50.0 µM), 97.6% (active).

On to `Clc1ccc(-c2cc(-c3cc(-c4ccc(Cl)c(Cl)c4)n[nH]3)[nH]n2)cc1Cl`, for which the growth inhibition is -2% in assay [1] (setting [7]); 68% in assay [1] (setting [8]); 91% (active) in assay [1] (at 50.0 µM); 6% in assay [2] (setting [7]); 43% in assay [2] (setting [8]); 22.8% in assay [2] (at 50.0 µM). Also, the growth inhibition in assay [3] (setting [7]) is 0%; in assay [3] (setting [8]), 67%; in assay [3] (at 50.0 µM), 65%; in assay [4] (setting [7]), 3%; in assay [4] (setting [8]), 60%; in assay [4] (at 50.0 µM), 29.7%. Moreover, the growth inhibition is -14% in assay [5] (setting [7]); 89% (active) in assay [5] (setting [8]); 22.8% in assay [5] (at 50.0 µM); 19% in assay [6] (setting [7]); 89% (active) in assay [6] (setting [8]); 65% in assay [6] (at 50.0 µM).
